# Data as given in PubChem BioAssay (EPA / NIEHS).
# Records with an inconclusive call do not appear. Activity calls are given as the source filed them. How the source made its calls, unless noted: active means hit-call score of the fitted dose curve at least 0.9, where 1 is the maximum; inconclusive means response in the unintended direction; inactive means score below 0.9.
# Molecular target: human Serotonin, 5-Hydroxytryptamine Receptor 3 (5HT3), HTR3A (gene 3359) (UniProt P46098)
# Assay: NVS_LGIC_h5HT3: NovaScreen (NVS) Ligand-Gated Ion Channel Assay for human Serotonin, 5-Hydroxytryptamine Receptor 3 (5HT3) (AID 2283325)
# Procedure, shortened: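 Radioligand displacement binding to human 5-HT3 from HEK293 membranes, read by filter-based scintillation counting after 1 h. Screen at 25 uM in duplicate; chemicals passing threshold were retested in concentration-response up to 50 uM.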
# Sequence of human Serotonin, 5-Hydroxytryptamine Receptor 3 (5HT3), HTR3A (gene 3359) (P46098 whole entry, looked up): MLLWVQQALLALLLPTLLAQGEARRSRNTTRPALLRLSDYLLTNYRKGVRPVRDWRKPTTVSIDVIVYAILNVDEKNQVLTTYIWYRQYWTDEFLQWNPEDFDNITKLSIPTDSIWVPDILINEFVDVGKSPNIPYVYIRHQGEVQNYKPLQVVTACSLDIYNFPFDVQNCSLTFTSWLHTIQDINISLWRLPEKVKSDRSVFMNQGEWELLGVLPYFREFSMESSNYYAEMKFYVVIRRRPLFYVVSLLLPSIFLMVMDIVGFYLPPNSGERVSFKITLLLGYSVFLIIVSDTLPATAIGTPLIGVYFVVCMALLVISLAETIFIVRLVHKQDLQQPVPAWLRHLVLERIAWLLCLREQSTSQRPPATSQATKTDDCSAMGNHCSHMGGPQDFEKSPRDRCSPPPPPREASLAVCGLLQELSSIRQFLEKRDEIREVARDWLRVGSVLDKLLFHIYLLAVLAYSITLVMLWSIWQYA
SMILES,AC50,outcome
Cc1cn([C@H]2C=C[C@@H](CO)O2)c(=O)[nH]c1=O,8.81 µM (active),–
C/C=C/C=C/C(=O)O,–,inactive
CCCCCCCCCCCCCCOS(=O)(=O)O,25 µM (active),–
OCC(O)CO,25 µM (active),–

# Molecular target: rat Thyrotropin Releasing Hormone Receptor (TRH), Trhr (gene 25570) (UniProt Q01717)
# Sequence (Q01717 whole entry, looked up): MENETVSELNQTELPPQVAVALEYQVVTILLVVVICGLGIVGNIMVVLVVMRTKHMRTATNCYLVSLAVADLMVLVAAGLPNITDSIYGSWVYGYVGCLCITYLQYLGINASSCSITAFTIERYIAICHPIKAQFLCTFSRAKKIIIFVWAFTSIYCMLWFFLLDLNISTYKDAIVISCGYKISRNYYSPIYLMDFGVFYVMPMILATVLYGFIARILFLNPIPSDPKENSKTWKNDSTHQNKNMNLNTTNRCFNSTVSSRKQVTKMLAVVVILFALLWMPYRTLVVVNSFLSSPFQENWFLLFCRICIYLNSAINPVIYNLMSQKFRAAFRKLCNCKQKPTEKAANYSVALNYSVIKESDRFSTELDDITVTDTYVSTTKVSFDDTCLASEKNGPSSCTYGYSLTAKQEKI
# Assay: NVS_GPCR_rTRH: NovaScreen (NVS) G Protein-Coupled Receptor Assay for rat Thyrotropin Releasing Hormone Receptor (TRH) (AID 2283329);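 further: hit means lower bound tracer signal versus DMSO baseline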
# Procedure, shortened: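 Rat forebrain membranes; radioligand displacement at TRH receptor by filter-based scintillation counting, read 4 h after dosing. Duplicate single-point screen at 25 uM, actives rerun in concentration series; loss of signal relative to DMSO.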
SMILES,outcome,AC50
C#CC(O)C(CC)CCCC (stereo not drawn),inactive,–
O=C1CCCCC1,inactive,–
CS(=O)(=O)c1ccc([C@@H](C[C@H]2CCC(=O)C2)C(=O)Nc2cnccn2)cc1Cl,inactive,–
O=C(O)CN(CC(=O)O)CC(=O)O,–,5.7 µM (active)
CC(=O)[C@@]1(O)CC[C@H]2[C@@H]3CCC4=CC(=O)CC[C@]4(C)[C@H]3CC[C@@]21C,inactive,–
O=[Si]=O,inactive,–

# Molecular target: human Peripheral-type Benzodiazepine Receptor (PBR), TSPO (gene 706) (UniProt P30536)
# Sequence (P30536 whole entry, looked up): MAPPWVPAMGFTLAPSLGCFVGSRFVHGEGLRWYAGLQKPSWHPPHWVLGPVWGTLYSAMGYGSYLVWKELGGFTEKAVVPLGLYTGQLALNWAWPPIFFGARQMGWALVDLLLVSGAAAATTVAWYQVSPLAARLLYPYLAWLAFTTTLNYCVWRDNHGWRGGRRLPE
# Assay: NVS_MP_hPBR: NovaScreen (NVS) Membrane Protein Assay for human Peripheral-type Benzodiazepine Receptor (PBR) (AID 2283331);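 further: hits reduce radioligand binding relative to DMSO baseline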
# Procedure, shortened: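 Radioligand displacement on human colonic cell membranes, 1 h incubation; bound radioactivity by filtration and scintillation counting. Primary screen in duplicate at 25 uM single concentration, actives followed up in concentration series; loss of binding versus DMSO.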
SMILES,AC50,outcome
CC(C)(O)c1ccc(CNC(=O)c2cccnc2Oc2ccc(F)cc2)cc1,8.65 µM (active),–
Oc1ccc(O)cc1,–,inactive
CC(COCC(C)OC(=O)c1ccccc1)OC(=O)c1ccccc1 (stereo not drawn),–,inactive
CCCCCCC(CCCCCCCCCCC(=O)OCC(COC(C)=O)OC(C)=O)OC(C)=O (stereo not drawn),–,inactive

# Molecular target: Voltage-gated inwardly rectifying potassium channel KCNH2 (Homo sapiens) (UniProt Q12809)
# Sequence (Q12809 whole entry, looked up): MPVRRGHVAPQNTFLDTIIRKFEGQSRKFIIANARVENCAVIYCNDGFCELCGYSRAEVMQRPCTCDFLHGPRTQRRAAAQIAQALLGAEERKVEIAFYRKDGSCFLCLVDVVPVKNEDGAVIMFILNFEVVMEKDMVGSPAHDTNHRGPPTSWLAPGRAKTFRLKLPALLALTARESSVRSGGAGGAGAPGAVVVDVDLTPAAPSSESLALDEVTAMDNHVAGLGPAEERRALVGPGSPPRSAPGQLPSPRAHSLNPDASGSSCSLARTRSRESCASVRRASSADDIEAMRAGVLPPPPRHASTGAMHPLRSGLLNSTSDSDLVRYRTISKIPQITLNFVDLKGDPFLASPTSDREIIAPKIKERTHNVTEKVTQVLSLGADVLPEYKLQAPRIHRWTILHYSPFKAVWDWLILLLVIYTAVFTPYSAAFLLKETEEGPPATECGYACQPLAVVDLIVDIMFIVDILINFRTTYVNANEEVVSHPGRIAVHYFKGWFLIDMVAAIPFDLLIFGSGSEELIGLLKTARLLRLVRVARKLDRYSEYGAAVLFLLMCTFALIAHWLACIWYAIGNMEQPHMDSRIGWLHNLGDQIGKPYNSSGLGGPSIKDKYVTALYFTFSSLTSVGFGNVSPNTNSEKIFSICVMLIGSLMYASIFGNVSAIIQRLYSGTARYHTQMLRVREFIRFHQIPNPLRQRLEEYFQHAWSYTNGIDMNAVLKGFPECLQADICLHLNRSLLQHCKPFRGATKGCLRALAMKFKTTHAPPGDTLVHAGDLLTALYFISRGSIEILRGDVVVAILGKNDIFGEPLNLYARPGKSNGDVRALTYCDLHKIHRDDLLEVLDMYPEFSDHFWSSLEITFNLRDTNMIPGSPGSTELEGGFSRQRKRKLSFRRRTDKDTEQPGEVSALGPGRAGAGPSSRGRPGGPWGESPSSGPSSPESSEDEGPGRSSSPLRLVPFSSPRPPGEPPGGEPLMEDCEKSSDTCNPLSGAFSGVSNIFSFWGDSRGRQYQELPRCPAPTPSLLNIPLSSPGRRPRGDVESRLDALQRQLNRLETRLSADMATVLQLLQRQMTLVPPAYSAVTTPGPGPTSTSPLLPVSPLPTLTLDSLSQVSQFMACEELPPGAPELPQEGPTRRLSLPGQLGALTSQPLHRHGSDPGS
# Assay: NVS_IC_hKhERGCh: NovaScreen (NVS) Ion Channel Assay for human Potassium Channel ERG (KhERGCh) (AID 2283333)
# Procedure, shortened: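 Cell-free radioligand competition binding on hERG protein extracted from CHO cells, read by filter-based scintillation counting 0.75 h after dosing. Primary screen at 25 uM in duplicate, actives followed in concentration series. Signal loss fitted versus DMSO.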
row,SMILES,outcome
1,O=C(O)c1[nH]n(-c2ccc(S(=O)(=O)O)cc2)c(=O)c1N=Nc1ccc(S(=O)(=O)O)cc1,inactive
2,Cn1cnc2c1c(=O)[nH]c(=O)n2C,inactive
3,CCCCCCC(CCCCCCCCCCC(=O)OCC(COC(C)=O)OC(C)=O)OC(C)=O (stereo not drawn),inactive

# Molecular target: Glutamate receptor ionotropic, kainate 1 (Rattus norvegicus) (UniProt P22756)
# Sequence (P22756 whole entry, looked up): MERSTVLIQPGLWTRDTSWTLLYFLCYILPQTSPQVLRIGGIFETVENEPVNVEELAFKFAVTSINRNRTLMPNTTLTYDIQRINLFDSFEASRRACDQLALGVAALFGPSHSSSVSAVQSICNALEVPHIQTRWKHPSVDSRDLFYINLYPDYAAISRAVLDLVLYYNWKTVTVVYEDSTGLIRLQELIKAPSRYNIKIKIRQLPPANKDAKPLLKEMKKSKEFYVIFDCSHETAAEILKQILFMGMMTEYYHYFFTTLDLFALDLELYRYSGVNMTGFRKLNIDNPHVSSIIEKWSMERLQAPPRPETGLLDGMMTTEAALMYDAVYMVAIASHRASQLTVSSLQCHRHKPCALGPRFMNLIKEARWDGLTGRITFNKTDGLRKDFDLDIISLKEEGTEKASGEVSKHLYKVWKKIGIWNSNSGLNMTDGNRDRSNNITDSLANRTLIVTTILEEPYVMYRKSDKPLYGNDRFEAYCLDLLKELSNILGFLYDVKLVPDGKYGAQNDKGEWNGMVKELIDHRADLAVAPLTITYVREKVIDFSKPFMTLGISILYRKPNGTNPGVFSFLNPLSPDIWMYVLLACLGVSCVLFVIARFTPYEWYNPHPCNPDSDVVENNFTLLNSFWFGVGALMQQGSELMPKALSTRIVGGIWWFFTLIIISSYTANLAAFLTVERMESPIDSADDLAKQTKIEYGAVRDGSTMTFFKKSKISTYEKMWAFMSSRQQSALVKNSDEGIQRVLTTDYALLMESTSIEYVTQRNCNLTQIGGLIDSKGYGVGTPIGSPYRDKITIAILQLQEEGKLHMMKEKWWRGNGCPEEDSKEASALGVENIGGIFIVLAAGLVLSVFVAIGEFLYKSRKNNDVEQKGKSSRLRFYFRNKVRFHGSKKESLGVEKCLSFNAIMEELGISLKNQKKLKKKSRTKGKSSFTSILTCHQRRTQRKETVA
# Assay: NVS_IC_rKAR: NovaScreen (NVS) Ion Channel Assay for rat Kainic Acid Receptors (KAR) (AID 2283334; active means hit-call score of the fitted dose curve at least 0.9, where 1 is the maximum; inactive means score below 0.9)
# Procedure, shortened: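 Radioligand displacement binding using rat forebrain membranes, 1 h incubation, filter-based scintillation counting. Screened in duplicate at 25 uM, with actives retested in concentration-response up to 50 uM; fitted against DMSO.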
row,SMILES,outcome
1,CC(C)COC(=O)CCCCC(=O)OCC(C)C,inactive
2,O=C(Oc1ccccc1)c1cccc(C(=O)Oc2ccccc2)c1,inactive
3,COC(=O)CCC(=O)OC,inactive

# Molecular target: rat Peripheral-type Benzodiazepine Receptor (PBR), Tspo (gene 24230) (UniProt P16257)
# Sequence (P16257 whole entry, looked up): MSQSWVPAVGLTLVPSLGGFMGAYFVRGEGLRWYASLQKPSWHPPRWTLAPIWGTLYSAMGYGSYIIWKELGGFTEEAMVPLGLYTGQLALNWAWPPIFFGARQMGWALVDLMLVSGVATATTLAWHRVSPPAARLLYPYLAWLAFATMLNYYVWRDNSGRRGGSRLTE
# Assay: NVS_MP_rPBR: NovaScreen (NVS) Membrane Protein Assay for rat Peripheral-type Benzodiazepine Receptor (PBR) (AID 2283335)
# Experimental: NVS_MP_rPBR is a biochemical, single-readout assay that uses extracted gene-proteins from Rat kidney membranes in a tissue-based cell-free assay. Measurements were taken 1 hour after chemical dosing in a 48-well plate.NVS_MP_rPBR is one of one assay component(s) measured or calculated from the NVS_MP_rPBR assay. It is designed to make measurements of radioligand binding, a form of binding reporter, as detected with scintillation counting signals by Filter-based radiodetection technology.Data from the assay component NVS_MP_rPBR was analyzed into 1 assay endpoint. This assay endpoint, NVS_MP_rPBR, was analyzed in the positive analysis fitting direction relative to DMSO as the negative control and baseline of activity. Using a type of binding reporter, loss-of-signal activity can be used to understand changes in the binding as they relate to the gene Tspo. Furthermore, this assay endpoint can be referred to as a primary readout, because the performed assay has only produced 1 assay endpoint. To generalize the intended target to other relatable targets, this assay endpoint is annotated to the transporter intended target family, where the subfamily is cholesterol transporter.
# Binding assays used specific radioligands (tritiated, iodinated) with non-radioactive competitive displacement ligands in agonist or antagonist protocols (as indicated) and various reference compounds and inhibitors to titrate specific binding to receptors and transporters. Most enzyme assays (CYPs, kinases, phosphatases, proteases, HDACs) used recombinant protein and specific substrates (fluorescence mostly, some colorimetric and radioactive) and inhibitors, followed by a biochemical separation of substrate and product. All assays for the biochemical HTS were initially run in duplicate at a single concentration (10 uM for CYP450 assays and 25 uM for all others). […] Each assay was run with positive and negative controls, and concurrent controls on every plate. The follow-up (secondary) screen tested active chemical-pairs in concentration series, as well as a few additional assays not tested in the primary screen, some selected negative inactives, and several cases re-run in the concentration series for confirmatory purposes.
SMILES,AC50,outcome
CC(C)(O)c1ccc(CNC(=O)c2cccnc2Oc2ccc(F)cc2)cc1,4.31 µM (active),–
CC(COCC(C)OC(=O)c1ccccc1)OC(=O)c1ccccc1 (stereo not drawn),17 µM (active),–
Cc1ccc(-c2cc(C(F)(F)F)nn2-c2ccc(S(N)(=O)=O)cc2)cc1,–,inactive
